Mcl-1 Bim block: inhibitors of Bim peptide binding to Mcl-1, primary screen, biochemical, bead-based flow cytometry, multiplex; Induced myeloid leukemia cell differentiation protein Mcl-1 (Homo sapiens), Q07820; Bim peptide-Mcl-1 binding; inhibition, % at 10 µM; 190,000 tested, 0.1% active; AID 1009, 2008; in the data active means inhibition above about 40%;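 further: 0% = no compound tracer wells and 100% = peptide blocker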
Target sequence (Q07820 whole entry, looked up): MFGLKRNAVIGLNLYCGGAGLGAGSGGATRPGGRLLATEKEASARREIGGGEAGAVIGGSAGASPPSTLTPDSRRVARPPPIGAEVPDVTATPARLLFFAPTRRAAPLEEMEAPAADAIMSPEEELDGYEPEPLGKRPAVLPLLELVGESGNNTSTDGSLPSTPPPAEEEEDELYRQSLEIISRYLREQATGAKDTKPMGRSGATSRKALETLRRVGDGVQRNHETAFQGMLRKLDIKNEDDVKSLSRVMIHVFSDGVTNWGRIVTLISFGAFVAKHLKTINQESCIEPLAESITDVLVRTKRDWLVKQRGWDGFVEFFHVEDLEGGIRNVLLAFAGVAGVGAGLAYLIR
eIF4E-4G inh: eIF4E–eIF4G protein interaction inhibitors, primary screen, biochemical, uHTS, TR-FRET, eIF4GI fragment | 220,000 tested, 0.37% active | Eukaryotic translation initiation factor 4E (Mus musculus) + Eukaryotic translation … | TR-FRET eIF4E-eIF4GI(517-606) binding, 2 h | inhibition, % at 21.7 µM;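 active means inhibition above about 30%, limit read from the data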;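 further: 0% = full FRET control wells and 100% = background wells lacking eIF4GI fragment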
Mcl1-Bid inh: Mcl-1/Bid binding inhibitors, primary screen, biochemical, TR-FRET, 1536-well; Induced myeloid leukemia cell differentiation protein Mcl-1 (Homo sapiens), Q07820; TR-FRET Mcl-1/Bid-Dy647 peptide binding; inhibition, % at 21.7 µM; 220,000 tested, 0.97% active; AID 1021, 2008;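 active means compounds that cut the binding signal by more than half at the single screening dose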;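 further: His-tagged Mcl-1 with europium anti-His antibody binding Bid BH3 peptide; 0% = Mcl-1 plus peptide wells and 100% = peptide-only wells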
Hck-Nef inh: inhibitors of Nef-activated human Hck kinase, primary screen, biochemical, Z-Lyte FRET, 384-well, Hck-YEEI | Tyrosine-protein kinase HCK (Homo sapiens), P08631 | Recombinant Hck-YEEI plus Nef, Z-Lyte FRET kinase assay | inhibition, % at 20 µM | 220,000 tested, 0.68% active;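 active means Hck-Nef kinase inhibition above about 50%, limit read from the data; inactive means inhibition below that limit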;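 further: 0% = DMSO with Hck plus Nef and 100% = Hck alone without Nef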
14-3-3 Bad PPI: inhibitors of 14-3-3 zeta/Bad binding, primary screen, biochemical, TR-FRET, bovine 14-3-3 zeta. 14-3-3 protein zeta/delta (Bos taurus), P63103. TR-FRET 14-3-3zeta/Dy647-pBad peptide displacement, 1 h. inhibition, % at 21.7 µM. 220,000 tested, 0.71% active. AID 781, 2007;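 active means inhibition above about 70%, limit read from the data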;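 further: 0% = full 14-3-3 plus peptide FRET controls and 100% = background without 14-3-3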
Target sequence (P63103 whole entry, looked up): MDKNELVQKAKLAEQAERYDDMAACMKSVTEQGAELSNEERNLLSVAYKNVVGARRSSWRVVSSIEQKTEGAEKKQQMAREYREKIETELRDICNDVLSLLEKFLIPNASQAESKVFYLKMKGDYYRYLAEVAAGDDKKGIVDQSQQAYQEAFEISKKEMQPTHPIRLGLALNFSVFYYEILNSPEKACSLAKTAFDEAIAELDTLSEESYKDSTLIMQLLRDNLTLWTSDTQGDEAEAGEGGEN
Mcl1-Noxa inh: Mcl-1/Noxa binding inhibitors, primary screen, biochemical, TR-FRET, 1536-well. TR-FRET Mcl-1/Noxa peptide binding, 2 h. inhibition, % at 21.7 µM. 220,000 tested, 1.5% active;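 active means compounds that cut the protein-peptide binding signal by more than 50% relative to plate controls in a single-dose test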;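 further: His-tagged Mcl-1 with rhodamine Noxa BH3 peptide and terbium anti-His antibody; 0% = Mcl-1 plus Noxa peptide wells and 100% = peptide-only wells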
Numbers without * were called inactive; · = no result shown; [ ] = dose if it differs, or a comment. Hits are enriched below; roughly 3.5% of the tested compounds scored in any of these assays.

SMILES	Mcl-1 Bim block	eIF4E-4G inh	Mcl1-Bid inh	Hck-Nef inh	14-3-3 Bad PPI	Mcl1-Noxa inh
CCO[C@H]1OC(C(=O)N2CCN(Cc3ccccc3)CC2)=C[C@@H](C)[C@@H]1CCCO	1.0	2.4	-3.9	16.4	2.6	-11.6
CC/C(=C(\c1ccc(O)cc1)c1ccc(OCCN(C)C)cc1)c1ccccc1	-2.0	20.3	6.3	·	18.4	20.9
CCCCn1c(NS(=O)(=O)c2ccccc2)c(S(=O)(=O)c2ccc(C)cc2)c2nc3ccccc3nc21	8.0	5.9	36.8	65.8*	14.7	33.3
COc1ccc(CCN(CC(=O)NC(C)(C)C)C(=O)Cn2nnc(-c3ccc(C)o3)n2)cc1OC	0.0	-1.1	-25.7	-1.2	-9.2	10.1
CC(C)CCn1nnnc1C(c1ccc(F)cc1)N1CCN(C(=O)c2ccco2)CC1 (stereo unspecified)	4.0	8.4	-13.1	3.0	83.0*	12.3
Cc1n[nH]c(C)c1S(=O)(=O)N1CCN(c2ccccn2)CC1	-3.0	1.9	70.2*	-1.7	-7.0	-10.1
COC(=O)N/N=C/c1cn(Cc2ccc(F)cc2)c2ccccc12	·	-1.0	-35.5	14.8	-13.0	15.5
O=C(O)Cc1sc(Nc2ccc(F)cc2)nc1-c1cccs1	-3.0	14.3	-2.7	32.0	0.1	53.1*
Cc1ccc(S(=O)(=O)N2CCC(C(=O)NNC(=O)c3ccncc3)CC2)cc1	1.0	-1.6	-7.9	-6.5	5.3	4.9
Cc1cc(OCc2cn3cccnc3n2)ccc1Cl	1.0	-25.0	-28.9	0.6	37.7	26.6
C=CCn1c(O)c(N=NC(=O)CNC(=O)/C=C/c2ccco2)c2ccccc21	-2.0	2.8	-16.4	0.7	-0.1	69.4*
CCN1CCCC1CNCc1cccc(OC)c1OCc1ccc(F)cc1 (stereo unspecified)	-3.0	-1.2	5.2	2.4	77.2*	10.0
COc1ccc(NC(=O)C2CCC(CNS(=O)(=O)c3cccs3)CC2)cc1 (stereo unspecified)	-2.0	-2.0	0.4	23.3	-23.5	14.5
O=C(N/N=C/c1cccnc1)c1cc2c(ccc3ccccc32)o1	0.0	-37.3	55.0*	2.9	70.0	49.3
CN(C)c1ccc(NS(=O)(=O)c2ccc(Cl)cc2)cc1	0.0	0.3	-8.9	1.3	-5.8	60.8*
O=c1[nH]cc(COCC(F)CCl)c(=O)[nH]1 (stereo unspecified)	·	96.8*	-58.0	9.5	-0.2	20.9
Cc1ccc(NC(=O)CCn2cccc2)cc1C	-2.0	-3.9	59.9*	0.7	-9.6	12.9
Cc1nnc(SCC(=O)Nc2ccccc2)[nH]c1=O	0.0	3.2	-24.2	-1.1	3.6	10.2
Cc1ncsc1CCOC(=O)c1cccnc1	0.0	-1.5	54.2*	2.6	70.0	23.7
Cc1nn(C)cc1S(=O)(=O)NC1CCCC1	0.0	2.2	-17.0	-19.0	-5.4	3.8
COc1cc(/C=C(\C#N)C(=O)c2c[nH]c3ccccc23)cc(OC)c1O	3.0	24.7	45.5	6.4	9.7	70.4*
COc1cc(/C=C(\C#N)c2nc3ccccc3[nH]2)cc(OC)c1O	5.0	30.0*	-22.5	23.2	-2.3	72.4*
Nc1cc(=O)[nH]n1C1CCCC1	-2.0	2.4	-26.4	-7.3	-6.6	16.6
COc1ccc(-n2nnnc2SCC#CCO)cc1	0.0	-6.0	15.7	1.5	-1.1	32.5
CCC(=O)Nc1c(S(=O)(=O)c2ccccc2)c2nc3ccccc3nc2n1C(C)c1ccccc1 (stereo unspecified)	0.0	5.8	24.9	75.0*	6.7	23.1
SMILES	Mcl-1 Bim block	eIF4E-4G inh	Mcl1-Bid inh	Hck-Nef inh	14-3-3 Bad PPI	Mcl1-Noxa inh
COc1ccccc1CNC(=O)COC(=O)c1cc(-c2ccco2)nc2ccccc12	3.0	0.4	32.5	13.6	15.3	92.2*
C/C(=N/NC(=O)C(C)n1nc(C)c([N+](=O)[O-])c1C)c1ccc(OCC(N)=O)cc1 (stereo unspecified)	·	-4.5	-7.4	17.3	4.0	-5.2
O=C(COC(=O)c1ccco1)Nc1ccccc1[N+](=O)[O-]	0.0	-1.4	-18.6	18.9	-12.1	19.6
O=C(Nc1cccc(Cl)c1)c1ccc(F)c(S(=O)(=O)N2CCN(c3ccccn3)CC2)c1	-1.0	4.6	-4.9	2.9	-5.5	-12.4
CCCC1=C(C(=O)OCC)C(c2cc(Cl)cc(OC)c2OCc2ccccc2)NC(=O)N1 (stereo unspecified)	-2.0	2.3	0.1	0.4	-2.6	-2.5
Cn1c(/C=C/c2cccc([N+](=O)[O-])c2)nc2ccccc2c1=O	0.0	-1.6	5.0	25.4	-1.0	-6.8
COC(CNC(=O)c1ccc2nc(-c3cccs3)c(-c3cccs3)nc2c1)OC	-1.0	2.8	93.5*	4.9	-11.4	-22.2
c1ccc(-c2cc(-c3nn4c(-c5ccco5)nnc4s3)c3ccccc3n2)cc1	4.0	6.2	37.8	2.6	4.9	50.8*
Nc1c(C(=O)N/N=C/c2cccnc2)oc2nc(-c3ccco3)cc(-c3ccco3)c12	·	8.6	-17.5	64.1*	-2.4	48.2
COC(=O)CSc1nc(N2CCOCC2)c2c(c1C#N)CCCC2	·	3.1	-18.7	31.5	8.6	18.2
Cn1nnnc1SCC1=C(C(=O)O)N2C(=O)[C@@H](NC(=O)[C@H](O)c3ccccc3)[C@H]2SC1	-4.0	7.7	-57.4	27.2	69.9	51.2*
CCCCN(C(=O)CSc1nnc(-c2ccc(OC)cc2)n1C(C)C)c1c(N)n(Cc2ccccc2)c(=O)[nH]c1=O	-5.0	-1.9	3.8	2.7	1.5	61.8*
O=C(/C=N/O)Nc1cccnc1	-4.0	0.4	-9.6	2.2	13.1	0.1
CCCn1nc(Oc2nc(N(C)C)nc(N(C)C)n2)ccc1=O	2.0	-0.8	-14.8	17.1	-0.9	1.1
O=C(N/N=C/c1c[nH]c2ccccc12)c1cc(-c2ccccc2)n[nH]1	-3.0	4.4	-3.1	19.2	-12.0	28.4
O=C(c1ccco1)N1CCN(C(c2ccccc2)c2nnnn2Cc2cccs2)CC1 (stereo unspecified)	0.0	0.8	-21.6	-0.3	54.6	4.7
Clc1cccc(CON/C=N/c2ncnc3sccc23)c1	0.0	10.4	2.0	1.1	2.1	4.9

Assay outcomes (PubChem)
